Experimental data published in PubChem BioAssay AID1159580 (chemical genetic matrix, 2015).
“And” between values parts separate entries of the source, which are not always exact repeats. Equal values may be shown once. Hit rate of the full screen: of about 5,500 compounds, about 2,000 (36%) were called active. Inconclusive results (about 18%) are left out. Rule as the data show it: active = normalized growth mostly below about 0.91 (no sharp cut-off); inconclusive = no clear call, values can overlap the other calls; inactive = mostly above about 0.92. The list shows a part of the results.

Test: chemical genetic growth profiling, strain panel (AID 1159580);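 also: tested at 20 µM; growth read once vehicle control cultures reached saturation at 30 °C; 1 = growth at the plate median or of vehicle wells; lower values mean less growth of the strain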
Settings: growth OD
[1] = S. cerevisiae deletion strains, locus YAL013W, strain DEP1, active compounds read low
[2] = S. cerevisiae deletion strains, locus YBR229C, strain ROT2, active compounds read low
[3] = S. cerevisiae deletion strains, locus YDL101C, strain DUN1, active compounds read low
[4] = S. cerevisiae deletion strains, locus YDR150W, strain NUM1, active compounds read low
[5] = S. cerevisiae deletion strains, locus YEL061C, strain CIN8, active compounds read low
[6] = S. cerevisiae deletion strains, locus YGR078C, strain PAC10, active compounds read low
[7] = S. cerevisiae deletion strains, locus YHR030C, strain SLT2, active compounds read low
[8] = S. cerevisiae deletion strains, locus YJR043C, strain POL32, active compounds read low
[9] = S. cerevisiae deletion strains, locus YJR075W, strain HOC1, active compounds read low
[10] = S. cerevisiae deletion strains, locus YKL190W, strain CNB1, active compounds read low
[11] = S. cerevisiae deletion strains, locus YLR039C, strain RIC1, active compounds read low
[12] = S. cerevisiae deletion strains, locus YLR262C, strain YPT6, active compounds read low
[13] = S. cerevisiae deletion strains, locus YMR263W, strain SAP30, active compounds read low
[14] = S. cerevisiae deletion strains, locus YNL153C, strain GIM3, active compounds read low
[15] = S. cerevisiae deletion strains, locus YNL322C, strain KRE1, active compounds read low
[16] = S. cerevisiae deletion strains, locus YOL006C, strain TOP1, active compounds read low
[17] = S. cerevisiae deletion strains, locus YPL055C, strain LGE1, active compounds read low
[18] = S. cerevisiae deletion strains, locus YPL241C, strain CIN2, active compounds read low

Measured: normalized growth

CN1CCc2c(c3ccccc3n2Cc2ccccc2)C1
active: S. cerevisiae deletion strains, locus YBR021W, strain FUR4, active compounds read low 0.631 | S. cerevisiae deletion strains, locus YGR135W, strain pre9, active compounds read low 0.863 | S. cerevisiae deletion strains, locus YGR229C, strain SMI1, active compounds read low 0.577 | S. cerevisiae deletion strains, locus YGR252W, strain gcn5, active compounds read low 0.646 | [11] 1.4 [resistant] | [12] 1.56 [resistant] | S. cerevisiae deletion strains, locus YLR342W, strain FKS1 (second series), active compounds read low 0.64 | S. cerevisiae deletion strains, locus YLR418C, strain cdc73, active compounds read low 0.714 | S. cerevisiae deletion strains, locus YNL128W, strain TEP1, active compounds read low 0.58 | [17] 0.731
inactive: [1] 0.927 | [2] 1 | S. cerevisiae deletion strains, locus YCL029C, strain bik1, active compounds read low 1.06 | S. cerevisiae deletion strains, locus YDL035C, strain GPR1, active compounds read low 0.913 | S. cerevisiae deletion strains, locus YDL074C, strain BRE1, active compounds read low 0.819 | [3] 1.02 | S. cerevisiae deletion strains, locus YDL134C, strain PPH21, active compounds read low 0.987 | S. cerevisiae deletion strains, locus YDL185W, strain tfp1, active compounds read low 1.01 | S. cerevisiae deletion strains, locus YDL192W, strain arf1, active compounds read low 1.01 | S. cerevisiae deletion strains, locus YDR101C, strain arx1, active compounds read low 1 | [4] 1.01 | S. cerevisiae deletion strains, locus YDR162C, strain NBP2, active compounds read low 0.992 | S. cerevisiae deletion strains, locus YDR318W, strain mcm21, active compounds read low 0.992 | S. cerevisiae deletion strains, locus YDR388W, active compounds read low 0.981 | S. cerevisiae deletion strains, locus YDR502C, strain sam2, active compounds read low 0.953 | [5] 1 | S. cerevisiae deletion strains, locus YER110C, active compounds read low 1.01 | S. cerevisiae deletion strains, locus YER155C, strain BEM2, active compounds read low 1.02 | S. cerevisiae deletion strains, locus YER167W, strain BCK2, active compounds read low 0.98 | S. cerevisiae deletion strains, locus YGL078C, strain dbp3, active compounds read low 1.01 | S. cerevisiae deletion strains, locus YGL086W, strain mad1, active compounds read low 0.963 | S. cerevisiae deletion strains, locus YGL248W, strain PDE1, active compounds read low 0.998 | [6] 0.932 | [7] 0.949 and 1.03 | S. cerevisiae deletion strains, locus YHR079C, strain IRE1 (second series), active compounds read low 1.01 | S. cerevisiae deletion strains, locus YHR079C, strain IRE1, active compounds read low 1.03 | S. cerevisiae deletion strains, locus YHR094C, strain hxt1, active compounds read low 1.01 | S. cerevisiae deletion strains, locus YHR129C, strain ARP1, active compounds read low 1.01 | S. cerevisiae deletion strains, locus YHR200W, strain rpn10, active compounds read low 0.999 | S. cerevisiae deletion strains, locus YIL066C, strain RNR3, active compounds read low 0.951 | S. cerevisiae deletion strains, locus YIL073C, strain SPO22, active compounds read low 0.956 | S. cerevisiae deletion strains, locus YIL125W, strain kgd1, active compounds read low 0.996 | S. cerevisiae deletion strains, locus YIR030C, strain dcg1, active compounds read low 1.01 | S. cerevisiae deletion strains, locus YJL095W, strain BCK1, active compounds read low 0.847 and 1.02 | S. cerevisiae deletion strains, locus YJL134W, strain LCB3, active compounds read low 1 | S. cerevisiae deletion strains, locus YJL168C, strain set2, active compounds read low 1.02 | S. cerevisiae deletion strains, locus YJL187C, strain SWE1 (second series), active compounds read low 0.96 | [8] 1.06 | S. cerevisiae deletion strains, locus YJR066W, strain TOR1, active compounds read low 0.949 | [9] 0.934 | S. cerevisiae deletion strains, locus YKL009W, strain mrt4, active compounds read low 0.934 | S. cerevisiae deletion strains, locus YKL068W, active compounds read low 0.995 | S. cerevisiae deletion strains, locus YKL085W, strain MDH1 (second series), active compounds read low 0.99 | S. cerevisiae deletion strains, locus YKL085W, strain MDH1, active compounds read low 0.99 | [10] 0.996 | S. cerevisiae deletion strains, locus YKR001C, strain vps1, active compounds read low 1.01 | S. cerevisiae deletion strains, locus YLR058C, strain SHM2, active compounds read low 0.998 | S. cerevisiae deletion strains, locus YLR102C, strain apc9, active compounds read low 1.01 | S. cerevisiae deletion strains, locus YLR113W, strain HOG1, active compounds read low 0.995 | S. cerevisiae deletion strains, locus YLR268W, strain sec22, active compounds read low 1.03 | S. cerevisiae deletion strains, locus YLR330W, strain CHS5, active compounds read low 1.01 | S. cerevisiae deletion strains, locus YLR371W, strain rom2, active compounds read low 1.01 | S. cerevisiae deletion strains, locus YML016C, strain PPZ1, active compounds read low 1 | S. cerevisiae deletion strains, locus YML032C, strain rad52, active compounds read low 0.995 | S. cerevisiae deletion strains, locus YML124C, strain tub3, active compounds read low 1.02 | S. cerevisiae deletion strains, locus YMR078C, strain ctf18, active compounds read low 1.01 | S. cerevisiae deletion strains, locus YMR223W, strain ubp8, active compounds read low 0.953 | [13] 0.912 | S. cerevisiae deletion strains, locus YMR307W, strain GAS1, active compounds read low 0.979 | S. cerevisiae deletion strains, locus YNL067W, strain RPL9B, active compounds read low 0.959 | [14] 0.945 | S. cerevisiae deletion strains, locus YNL183C, strain NPR1, active compounds read low 0.96 | S. cerevisiae deletion strains, locus YNL233W, strain BNI4, active compounds read low 0.956 | S. cerevisiae deletion strains, locus YNL250W, strain rad50, active compounds read low 1.01 | S. cerevisiae deletion strains, locus YNL271C, strain bni1, active compounds read low 1.02 | S. cerevisiae deletion strains, locus YNL298W, strain CLA4, active compounds read low 1 | S. cerevisiae deletion strains, locus YNL307C, strain MCK1, active compounds read low 0.924 | [15] 1.01 | S. cerevisiae deletion strains, locus YNR052C, strain pop2, active compounds read low 0.98 | [16] 0.555 | S. cerevisiae deletion strains, locus YOL012C, strain htz1 1.16 | S. cerevisiae deletion strains, locus YOL147C, strain pex11, active compounds read low 1.01 | S. cerevisiae deletion strains, locus YOR061W, strain CKA2, active compounds read low 0.977 | S. cerevisiae deletion strains, locus YOR069W, strain VPS5, active compounds read low 1 | S. cerevisiae deletion strains, locus YOR136W, strain idh2, active compounds read low 0.996 | S. cerevisiae deletion strains, locus YOR144C, strain elg1, active compounds read low 1.01 | S. cerevisiae deletion strains, locus YOR184W, strain ser1, active compounds read low 0.983 | S. cerevisiae deletion strains, locus YOR231W, strain MKK1, active compounds read low 1.03 | S. cerevisiae deletion strains, locus YOR316C, strain cot1, active compounds read low 1.01 | [18] 1 | S. cerevisiae deletion strains, locus YPL256C, strain CLN2, active compounds read low 1.06 | S. cerevisiae deletion strains, locus YPR119W, strain clb2, active compounds read low 1.02 | S. cerevisiae deletion strains, locus YPR141C, strain kar3, active compounds read low 0.999 | S. cerevisiae deletion strains, locus YPR163C, strain tif3, active compounds read low 0.991 | S. cerevisiae deletion strains, locus YPR167C, strain met16, active compounds read low 1 | S. cerevisiae deletion strains, strain wtn01, active compounds read low 0.975 | S. cerevisiae strains, strain wild type, active compounds read low 0.947

O=C1CCCc2c1nc(-c1ccccc1)n2O
inactive: [1] 1 | [2] 1 | [3] 1.03 | [4] 0.966 | [5] 1.05 | [6] 1 | [7] 1.05 | S. cerevisiae deletion strains, locus YHR087W, strain rtc3, active compounds read low 0.999 | S. cerevisiae deletion strains, locus YJL187C, strain SWE1, active compounds read low 1.02 | [8] 0.995 | [9] 1.01 | [10] 1 | [11] 1.04 | S. cerevisiae deletion strains, locus YLR058C, strain SHM2 (second series), active compounds read low 1.03 | S. cerevisiae deletion strains, locus YLR085C, strain ARP6, active compounds read low 0.998 | [12] 1.06 | S. cerevisiae deletion strains, locus YML094W, strain GIM5, active compounds read low 1.01 | S. cerevisiae deletion strains, locus YMR219W, strain ESC1, active compounds read low 1.01 | [13] 0.999 | [14] 1.03 | S. cerevisiae deletion strains, locus YNL298W, strain CLA4 (second series), active compounds read low 0.993 | [15] 1.01 | S. cerevisiae deletion strains, locus YNR030W, strain Alg12, active compounds read low 1.01 | [16] 0.999 | [17] 0.905 | [18] 1.02 | S. cerevisiae deletion strains, locus YPR135W, strain CTF4, active compounds read low 1
